Test results: PubChem BioAssay (NCI)
Compounds without any hit were thinned out: in the full panel of roughly 83,000, 20% have a hit.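 Plates (96-well) were seeded with cells, treated with compound at one concentration, and incubated for 48 hours before percent growth was determined.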

Key:
Assay in all cases: NCI-60 one-dose screen, 48 h (100 = growth as untreated, 0 = no growth, -100 = all killed)
Conditions in all cases: 10 µM unless noted; active means growth percent below 10; inactive means the rest
[1] = system: DU-145 prostate
[2] = system: K-562 leukemia
[3] = system: MALME-3M melanoma
[4] = system: MDA-MB-231 breast
[5] = system: RXF 393 renal
[6] = system: SF-268 CNS
[7] = system: SF-295 CNS
[8] = system: UACC-257 melanoma
[9] = system: M14 melanoma
[10] = system: SF-539 CNS

Measured: growth

Nc1c(Br)cc(O)c2c1C(=O)c1ccccc1C2=O
inactive: [1] 91.6% | [2] 66.3% | [3] 89.5% | [4] 77.5% | [5] 80.5% | [6] 60.3% | [7] 114% | [8] 89.1% | [9] 100%

CN1CCCN(C(c2ccccc2)c2ccc(Cl)cc2)CC1 (stereo not given)
inactive: [1] 107% | [2] 90% | [3] 98.8% | [4] 95.8% | [5] 86.8% | [6] 82.3% | [7] 92.2% | [10] 96.9% | [9] 91.1%

CCCCN(C=S)CCCC
inactive: [1] 112% | [2] 113% | [3] 101% | [4] 104% | [5] 101% | [6] 105% | [7] 99.1% | [8] 99.6% | [9] 94.8%

Oc1ccc(CCC2CCNc3ccccc32)cc1 (stereo not given)
inactive: [1] 93.4% | [2] 69.7% | [3] 98.8% | [4] 86.2% | [5] 81.5% | [6] 83.1% | [7] 75.2% | [10] 75.7% | [9] 89.4%

CC(c1ccccc1)N(C)C (stereo not given)
inactive: [1] 119% | [2] 28% | [3] 141% | [4] 99.1% | [5] 124% | [6] 108% | [7] 131% | [10] 103% | [8] 116% | [9] 92.1%

Cc1ccc(/C=N/NC(N)=S)s1
inactive: [1] 110% | [2] 103% | [3] 108% | [4] 104% | [5] 99.3% | [6] 98.7% | [7] 105% | [10] 97.6% | [8] 109% | [9] 102%

Cc1[nH]nc(C(N)=O)c1[N+](=O)[O-]
inactive: [1] 103% | [2] 126% | [3] 94% | [5] 86.9% | [6] 99.4% | [7] 99% | [10] 93.3% | [8] 93.7% | [9] 90.4%

CCCOCc1cn[nH]n1
inactive: [1] 108% | [2] 104% | [4] 110% | [5] 109% | [6] 103% | [7] 101% | [10] 98.8% | [8] 94% | [9] 106%

Nc1nnc2cc(F)ccc2n1
inactive: [1] 102% | [2] 97.2% | [3] 107% | [4] 102% | [6] 99.6% | [10] 107% | [8] 110% | [9] 99.3%

COC(=O)c1cccc([N+](=O)[O-])c1
inactive: [1] 105% | [2] 120% | [3] 102% | [5] 108% | [6] 102% | [7] 105% | [10] 98.5% | [8] 95.5% | [9] 105%

CNc1ccccc1C(N)=O
inactive: [1] 107% | [2] 108% | [3] 97.9% | [5] 98.1% | [6] 100% | [7] 95.5% | [10] 97.6% | [8] 98.4% | [9] 96.2%

C1C[S+]2CC[S+]1CC2
inactive: [1] 105% | [2] 104% | [3] 99.9% | [5] 106% | [6] 102% | [7] 99% | [10] 108% | [8] 94.9% | [9] 101%

CC(C)N1CC(=O)N2CSCC2C1=O (stereo not given)
inactive: [1] 107% | [2] 104% | [4] 120% | [5] 104% | [6] 106% | [7] 105% | [10] 97.6% | [8] 108% | [9] 104%

O=C1C=CC(=O)C2=C1CCCC2
inactive: [1] 101% | [2] 46.3% | [3] 91.9% | [5] 103% | [6] 93.7% | [7] 104% | [10] 104% | [8] 95.6% | [9] 96.4%

O=S(=O)(c1ccc(NC(=S)NCc2cccnc2)cc1)N1CCCCC1
inactive: [1] 46.9% | [2] 33% | [3] 90.3% | [4] 95.1% | [6] 72.6% | [10] 31.9% | [8] 101% | [9] 39.7%
